Screening data (PubChem)
TDP1 cell CPT: growth inhibition of DT40 Tdp1-/-;hTDP1 cells with camptothecin (screen for TDP1 inhibitors) | AID 686979 | 420,000 tested, 12% active | chicken DT40 Tdp1-/-;hTDP1 cells + 20 nM CPT, ATP luminescence, 48 h | Potency, µM (doses to about 46.2 µM), for inactives: at the highest dose activity change, negative = growth inhibition, hits mostly inhibitors; further: potency means the concentration at half of the fitted maximal effect; nearly all actives have a fitted effect of over 55% in size
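Cell growth measured by CellTiter-Glo luminescence after a minimum 48 h, 37 C compound exposure with 20 nM CPT in Tdp1-knockout DT40 cells stably expressing hTDP1, seeded 400/well; qHTS titration format.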
HT1080 IDH1KD tx: toxicity to HT-1080 IDH1 knockdown cells (counter line); HT-1080 IDH1 knockdown viability, ATP luminescence, 48 h; Potency, µM (series often up to 46.1 µM), without a hit: top-dose activity, negative = toxicity, hits mostly cytotoxic; 360,000 tested, 2% active; AID 686971;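 further: potency means the concentration at half of the fitted maximal effect; 0% = DMSO wells and -100% = cell-free medium wells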
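Using the IDH1-knockdown HT-1080 line run in the same batch and compound series as the NT line, viability after 48 h at 37 °C was determined by CellTiter-Glo luminescence and expressed as % activity.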
IL-1B inflam inh: inhibitors of inflammasome signaling (IL-1 beta secretion). THP-1 LPS/ATP IL-1B secretion, AlphaLISA, 16 h; active compounds read low. 360,000 tested, 4.7% active. activity change, % at 57.5 µM. AID 743279; in the data active means activity change below about -50%; inconclusive means mostly about -30% to -49%
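THP-1 cells pretreated 1 hr with compounds (up to 57.5 uM final), then stimulated with LPS (250 ng/mL final) plus ATP (1.25 mM final); secreted IL-1B measured by AlphaLISA after 16 hr, decreased signal indicating inhibition.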
DT40 TDP1 no CPT: qHTS for Inhibitors of human tyrosyl-DNA phosphodiesterase 1 (TDP1): qHTS in cells in absence of CPT | DT40 Tdp1-/- hTDP1 cells, no CPT, ATP luminescence, 48 h | Potency, µM (series often up to 46.2 µM), for inactives: at the highest dose activity change, negative = growth inhibition, most hits filed as inhibitors | 420,000 tested, 15% active; further: potency means the concentration at half of the fitted maximal effect; nearly all actives have a fitted effect of over 55% in size
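No-CPT arm: Tdp1-/-;hTDP1 DT40 cells (400/well) plus compounds, incubated ≥48 hr at 37 °C. Readout CellTiter-Glo luminescence.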
HT1080NT lethal: kills 2HG-producing HT-1080-NT fibrosarcoma cells. HT-1080-NT fibrosarcoma viability, CellTiter-Glo ATP luminescence, 48 h. Potency, µM (doses to about 46.1 µM), without a hit: at the highest dose activity, negative = less viability, actives largely listed as cytotoxic. 360,000 tested, 1.6% active;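 further: NT is the 2HG producing partner of a matched IDH1 knockdown line; potency means the concentration at half of the fitted maximal effect; 0% = DMSO-treated cells and -100% = media-only wells without cells; nearly all actives have a fitted effect of over 55% in size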
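Viability by CellTiter-Glo luminescence after 48 h compound exposure at 37C of HT-1080-NT cells (750/well, RPMI, 5% FBS). % activity scaled between DMSO wells and medium-only wells, then curve-fitted and categorized by curve class.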
Numbers without * were called inactive; i = inactive; ? = inconclusive; . = no result given; ! = not active in a repeat; [ ] = remark or other dose. The list is not random: actives were taken first. Their share in the collection is about 19%. Unless noted, the call rests on the fitted dose curve; in most records, active means well fitted curve in the direction sought with a large enough effect; inconclusive means small, poorly fitted or top-dose-only effect, or another doubt; inactive means no such curve, though single readings can be large; an effect the other way counts as inactive or inconclusive. Unless noted, on the % scale 0 is the no-effect control and ±100 the full control effect.

SMILES | TDP1 cell CPT | HT1080 IDH1KD tx | IL-1B inflam inh | DT40 TDP1 no CPT | HT1080NT lethal
COc1ccc(NC(=O)CSc2nc3c(c(=O)n2C)SCC3)cc1OC | 2% | 12% | i | -10% | 5%
Cc1ccc(C(=O)N2CCN(c3ccccc3)CC2)cc1S(=O)(=O)N1CCCC1 | 29µM* | -21% | -9 | ? | -3%
O=C(NCC1COc2ccccc2O1)c1ccc(NC(=O)C(c2ccccc2)c2ccccc2)cc1 (configuration not stated) | 18µM* | -11% | 9 | 9.2µM* | ?
CCCCCCCCCCCCN1[C@@H](CC(=O)OC)c2cc(F)ccc2S1(=O)=O | ? | 7% | 15 | 10µM* | ?
Cc1ccc(-n2[nH]c(C)c(C=NCc3ccncc3)c2=O)cc1 | ? | ? | 33 | ? | ?
O=C(N/N=C/c1cccc(OCc2ccccc2)c1)c1ccc(Br)cc1 | ? | -3% | 9 | 18µM* | -14%
CCCN1CNc2c(c(=O)[nH]c(=S)n2CCc2ccccc2Cl)C1 | ? | 7% | . | 11µM* | 5%
CCOC(=O)c1c(-c2ccc(F)cc2)csc1NC(=O)C1CC=CCC1C(=O)O (configuration not stated) | -3% | -19% | 29 | -20% | -18%
CCOC(=O)COc1c(/C=N\O)cc(Cl)cc1OC | -2% | 9% | 0 | 10% | -1%
COc1ccc(C(=O)Nc2ccc3nc(SCC(=O)N(C)c4ccccc4)sc3c2)cc1 | ? | . | . | 16µM* | .
CN(C)C(CNc1ncnc2sc3c(c12)CCCCC3)c1ccco1 (configuration not stated) | ? | -24% | -51* | 18µM* | -20%
COc1ccc(C(CC(=O)Nc2cc([N+](=O)[O-])ccc2OC)c2ccccc2)cc1 (configuration not stated) | 16µM* | 5% | 17 | ? | -1%
CCN(CC)S(=O)(=O)c1ccc(NC(=O)c2cccs2)cc1 | -9% | -2% | -52* | ? | -1%
Cc1c([N+](=O)[O-])cc(C(=O)Nc2ccc(Cc3ccncc3)cc2)cc1[N+](=O)[O-] | -12% | -3% | ? | -18% | -3%
c1ccc2c(c1)nc(N1CCOCC1)c1nncn12 | -6% | 11% | -4 | ? | -2%
Cc1ccc(C(=O)N(Cc2ccco2)Cc2sccc2C)cc1 | 21µM* | . | . | 23µM* | .
CCN(C(=O)c1ccc(Cl)cc1[N+](=O)[O-])c1ccccc1C | 16µM* | 3% | 4 | 15µM* | -2%
COC(=O)C1CCN(C(=O)COC(=O)c2ccc(OC)c(S(=O)(=O)N3CCCc4ccccc43)c2)CC1 | -18% | -2% | 19 | 0.41µM* | 3%
Cc1ccc(C)c(CN2CCC(CNC(=O)Cn3ncc4c([nH]c5ccccc54)c3=O)CC2)c1 | ? | . | . | 15µM* | .
C[C@@H]1CN([C@H](C)CO)C(=O)c2cccc(NC(=O)c3ccncc3)c2O[C@@H]1CN(C)Cc1ccc(C(=O)O)cc1 | 5% | 7% | 30 | 0% | 10%
O=C(NCc1ccccc1)C(c1ccccc1F)n1c(=O)c(-c2ccco2)nc2ccccc21 (configuration not stated) | ? | 0% | -5 | 21µM* | -4%
COc1nc2ccc(C)cc2cc1-c1noc(-c2ccccc2)n1 | -24% | 9% | 8 | ? | 12%
O=C(Nc1ccc2c3c(cccc13)CC2)c1ccccc1 | ? | -7% | 34 | ? | -4%
CCCCc1nnc(NC(=O)c2oc3ccccc3c2C)s1 | 0% | 14% | -14 | -13% | 17%
CCc1ccccc1NC(=O)CCc1c(C)nc2cc(-c3ccccc3)nn2c1C | ? | . | . | 18µM* | .
SMILES | TDP1 cell CPT | HT1080 IDH1KD tx | IL-1B inflam inh | DT40 TDP1 no CPT | HT1080NT lethal
O=c1oc2ccc(F)cc2cc1-c1nc(-c2cccs2)no1 | -20% | . | . | -14% | .
Cc1[nH]c2ccccc2c1/C=N/NC(=O)c1cc(-c2cccs2)[nH]n1 | ? | 1% | ? | 21µM* | -10%
CCc1nn2c(=O)cc(COc3ccc(/C=C(\C#N)C(=O)Nc4ccc(C)cc4)cc3)nc2s1 | -7% | . | . | 11% | .
O=c1[nH]c(Nc2ccc3c(c2)OCCO3)nnc1Cc1ccc(Cl)cc1 | ? | 18% | -11 | ? | -2%
CSc1ccc(CN2CCC(C)(Oc3ccc(C(C)=O)cc3)C2)cc1 (configuration not stated) | ? | 4% | 7 | ? | -1%
Cc1ccccc1Nc1c(-c2cc(Br)ccc2F)nc2ccccn12 | -25% | . | . | -27% | .
CC1Cc2cc(S(=O)(=O)N3CCN(c4cccc(Cl)c4)CC3)ccc2N1C(=O)C1CC1 (configuration not stated) | ? | 10% | -19 | ? | 15%
COc1ccc(NC(=O)CCCN2C(=O)C(c3ccccc3)Oc3cccnc32)c(OC)c1 (configuration not stated) | 18µM* | -2% | -12 | 23µM* | -4%
CCOc1ccc2nc(N3C(=O)/C(=C/c4ccc(Cl)cc4)NC3=S)sc2c1 | ? | -2% | 2 | 10µM* | 11%
CCOC(=O)c1cnc(SC)nc1Nc1cccc2ccccc12 | ? | 9% | 18 | ? | -6%
Cc1ccc(-n2c(SCC(N)=O)nc3c([nH]c4ccccc43)c2=O)cc1 | 15µM* | -20% | 23 | 26µM* | -16%
O=C(CNc1cccc(S(=O)(=O)N2CCCC2)c1)Nc1cccc(Br)c1 | ? | -23% | -3 | 21µM* | -21%
Cc1ccc(N/C(N)=N/c2nc(CSc3ccccn3)cc(=O)[nH]2)c(C)c1 | ? | ? | 9 | 18µM* | 18%
C=CCc1ccccc1OCC(O)CNC1CCCC1 (configuration not stated) | ? | 2% | -18 | ? | 5%
O=C(CNC(=O)N1CC(=O)Nc2ccccc21)NCCc1c[nH]c2ccccc12 | -3% | -3% | -22 | 0% | -2%
COc1ccc(COCC(O)CN(Cc2ccco2)Cc2ccccc2O)cc1 (configuration not stated) | ? | 0% | 5 | ? | -4%
O=C(COc1ccc(/C=N/NC(=O)c2cc3ccccc3o2)cc1Cl)Nc1ccccc1 | 5.2µM* | ? | -98* | 6.5µM* | ?
CC(C)C[C@H](CO)N(Cc1ccccc1)S(=O)(=O)N(Cc1ccccc1)[C@@H](CO)CC(C)C | 16µM* | ? | -87* | 12µM*! | ?
